Bioassay records (PubChem BioAssay)
In the library only some 1.1% were active in any assay of this set; here they are far more common.
CatL inh – inhibitors of human cathepsin L, biochemical; purified cathepsin L, fluorogenic substrate, fluorescence; inhibition, %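 (tested at 10 µM)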; 58,000 tested, 0.17% active; in the data active means inhibition above about 45%;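 further: 0% = enzyme with no compound and 100% = no enzyme blank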
Her2 expr inh – inhibitors of Her2 protein expression, primary screen, SKBR-3 cells, AlphaScreen, 66K library; AID 645, 2007; Receptor tyrosine-protein kinase erbB-2 (Homo sapiens), P04626; HER2 level % of control, % at 10 µM; SKBR-3 HER2 protein level, 18-24 h; hits give low values; 65,000 tested, 0.69% active;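 active means HER2 level under 5% of the carrier-only control; inconclusive means no clear call, values can overlap the other calls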;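 further: 100% = DMSO carrier and 0% = 500 nM PU-H71 HSP90 inhibitor; lower value means stronger loss of Her2 protein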
Target sequence (P04626 whole entry, looked up): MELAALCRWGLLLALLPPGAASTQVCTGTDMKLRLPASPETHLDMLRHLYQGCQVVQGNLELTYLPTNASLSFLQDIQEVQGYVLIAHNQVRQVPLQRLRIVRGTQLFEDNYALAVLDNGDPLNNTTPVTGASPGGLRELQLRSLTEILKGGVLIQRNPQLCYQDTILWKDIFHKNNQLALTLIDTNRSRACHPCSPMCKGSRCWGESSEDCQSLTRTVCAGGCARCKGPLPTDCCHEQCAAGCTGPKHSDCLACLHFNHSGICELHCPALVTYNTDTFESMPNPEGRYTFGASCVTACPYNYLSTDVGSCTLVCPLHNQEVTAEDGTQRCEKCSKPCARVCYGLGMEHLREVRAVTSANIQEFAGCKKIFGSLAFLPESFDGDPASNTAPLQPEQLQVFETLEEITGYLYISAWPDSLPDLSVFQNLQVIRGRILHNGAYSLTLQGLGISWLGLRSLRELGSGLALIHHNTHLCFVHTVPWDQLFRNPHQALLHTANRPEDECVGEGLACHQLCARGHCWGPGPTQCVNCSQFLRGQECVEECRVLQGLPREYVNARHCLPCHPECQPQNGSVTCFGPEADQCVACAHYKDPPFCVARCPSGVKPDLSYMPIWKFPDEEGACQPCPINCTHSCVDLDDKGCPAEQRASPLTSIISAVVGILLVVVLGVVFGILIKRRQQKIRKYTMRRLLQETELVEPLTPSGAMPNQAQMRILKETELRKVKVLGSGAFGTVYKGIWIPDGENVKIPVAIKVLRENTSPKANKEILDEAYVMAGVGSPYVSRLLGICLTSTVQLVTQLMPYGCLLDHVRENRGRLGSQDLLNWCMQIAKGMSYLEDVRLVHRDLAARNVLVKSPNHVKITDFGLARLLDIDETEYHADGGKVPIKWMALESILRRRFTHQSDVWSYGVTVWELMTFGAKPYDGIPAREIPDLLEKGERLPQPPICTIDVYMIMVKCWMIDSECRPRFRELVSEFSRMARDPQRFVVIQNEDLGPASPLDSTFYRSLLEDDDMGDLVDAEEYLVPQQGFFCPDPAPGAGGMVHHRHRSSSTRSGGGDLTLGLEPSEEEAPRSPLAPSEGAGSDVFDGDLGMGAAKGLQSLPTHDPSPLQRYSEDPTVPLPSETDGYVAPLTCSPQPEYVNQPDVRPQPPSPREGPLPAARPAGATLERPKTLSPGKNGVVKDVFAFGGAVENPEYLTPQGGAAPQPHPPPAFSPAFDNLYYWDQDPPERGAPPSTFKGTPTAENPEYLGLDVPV
WNV protease inh – inhibitors of WNV NS2B-NS3 protease, primary screen, biochemical, fluorogenic substrate; fluorogenic substrate Ex360/Em465; hits give low values; z-score (no concentration beside the values); 65,000 tested, 0.18% active; AID 577, 2007; in the data active means z-score below about -3
CatB block – human cathepsin B inhibitors, primary screen, biochemical, fluorogenic substrate | P07858 | purified cathepsin B, fluorescence | inhibition, %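 (tested at 10 µM)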 | 63,000 tested, 0.1% active; in the data active means inhibition above about 21%;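 further: 0% = enzyme with no compound and 100% = no enzyme blank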
CatS inh – inhibitors of human cathepsin S, biochemical, compound mixtures. P25774. recombinant cathepsin S, AMC dipeptide fluorescence, pooled mixtures. inhibition, %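 (tested at 5 µM per compound within 10-compound mixtures)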. 62,000 tested, 0.06% active; in the data active means inhibition above about 32%, passing the limit was not always enough; inconclusive means no clear call, values can overlap the other calls;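 further: 0% = enzyme without compound and 100% = blank without enzyme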
CatB mix inh – cathepsin B inhibitors from pooled compounds, primary screen, biochemical, compound mixtures, AMC fluorescence | P07858 | Purified cathepsin B, AMC dipeptide fluorescence | inhibition, %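 (ten-compound pools at 5 µM per compound and 50 µM total)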 | 62,000 tested, 0.06% active | AID 488, 2006; in the data active means inhibition above about 22%, passing the limit was not always enough; inconclusive means no clear call, values can overlap the other calls;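 further: 0% = enzyme without compound and 100% = no enzyme blank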
Active calls of the source: *; ? = inconclusive; · = no result given.

SMILES	CatL inh	Her2 expr inh	WNV protease inh	CatB block	CatS inh	CatB mix inh
CN(C)S(=O)(=O)N1CCN(C(=O)N2CCCCC2)CC1	-11	104	-0.15	2	-2	3
CN(C)c1nc(N)nc(CSc2nc3cc(Cl)ccc3o2)n1	-4	·	-0.12	4	-1	4
Cc1c(C#N)c(N)c(C(=O)c2ccccc2)n1Cc1ccccc1	18	-32*	0.57	0	17	2
COc1ccc2nc(CC(C)(C)CC(=O)O)c[n+]([O-])c2c1	-12	93	0.32	23*	-15	6
Cc1ccc(S(=O)(=O)n2nc(OC(=O)c3ccco3)cc2N)cc1	12	109	-5.3*	76*	19	59*
CC1CN=C(N(C(=O)Nc2ccccc2)c2ccc(S(=O)(=O)N3CCOCC3)cc2)S1 (stereo not drawn)	6	1.3*	0.37	0	-6	3
Oc1cccc2ccc(Nc3ccccn3)nc12	4	-20*	1.7	-3	-12	4
COC(=O)c1sccc1NC(=O)c1ccc(OC)cc1	-5	67	-0.64	0	4	0
COc1ccc(-n2c(Cc3cccn3C)nnc2SCC(=O)NCc2ccccc2Cl)cc1	101*	106	-0.25	0	0	0
COc1ccc(N2CCN(C(=O)c3cn(C4CCCC4)c(=O)c4c3c3ccccc3n4C)CC2)cc1	·	60	0.13	4	9	3
O=S1(=O)C=C(Sc2nc3cc(Cl)ccc3o2)c2ccccc21	-4	-18*	-0.51	2	0	1
CCC(=O)Oc1oc(-c2ccccc2)nc1C=Nc1ccccc1OC	5	56	0.46	26*	·	·
c1ccc(Cc2nn3c(COc4ccccc4)nnc3s2)cc1	-8	-21*	-2	2	-5	4
Cc1ccccc1N1C(=O)CC(Sc2nnc(-c3ccccc3)o2)C1=O (stereo not drawn)	-5	-19*	-0.43	-2	·	·
Cn1c(=O)c2c(-c3ccccc3)n(-n3cnnc3)cc2n(C)c1=O	25	53	-0.6	59*	-6	50*
COCCN1C(=O)C(O)=C(C(C)=O)C1c1ccc(OC)c(OC)c1 (stereo not drawn)	13	92	-0.64	3	-2	6
Nc1nc(-c2cccs2)c(NC(=O)c2ccccc2)s1	10	-11*	-0.99	3	-11	3
CCOC(=O)CS(=O)(=O)c1nc(-c2ccc(F)cc2)cc(C(F)(F)F)n1	-6	-18*	1.4	1	-1	6
Cc1cc(NC(=O)COC(=O)CSc2nc3cc(Cl)ccc3n2Cc2ccccc2)no1	-5	86	-0.63	0	-5	4
Cc1ccc(N2C(=O)Nc3ccc(Br)cc3C2(O)C(=O)NCCCN(C)C)cc1C (stereo not drawn)	-11	76	0.31	-7	-12	2
Cc1ccc(Cl)cc1N1CCN(C(=O)C2CCN(c3nnc(-n4cccc4)s3)CC2)CC1	4	90	-1.1	4	-8	5
CC1=C(C)CS(=O)N(S(=O)(=O)c2ccc(Cl)cc2)C1 (stereo not drawn)	·	84	1.1	24*	6	32*
CCN(CC)C(=O)C1=C(C)NC(=O)NC1c1c(F)cccc1Cl (stereo not drawn)	5	110	0.41	2	-1	2
CC(=O)N1C(=O)c2cccc3cccc(c23)C(=O)N1C(C)=O	-8	159	-0.5	1	-25	5
CC12CCC(C(=O)NCC3CCCO3)(OC1=O)C2(C)C (stereo not drawn)	·	97	-0.82	0	2	2
COc1ccc2c(C)nc(Nc3nc(C)cc(C)n3)nc2c1	61*	95	0.11	4	1	-2
CC1=C(C#N)C(=O)OC(C)(C)C1	3	114	-8.2*	3	·	·
COc1cccc(CN(Cc2cccnc2)S(=O)(=O)c2ccc(-n3cnnn3)c(C)c2)c1OC	6	101	-0.54	-1	1	0
COc1ccc(-c2nnn(CC(=O)N(CC(=O)NC3CCCC3)c3cccc(C)c3)n2)cc1OC	10	82	0.62	-2	-1	-6
